# Results: PubChem BioAssay (NCI)
# The panel holds about 83,000 compounds, 20% with a hit somewhere; the sample as a whole holds those more often.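 For each line, cells grew in 96-well plates with the test compound present at a single concentration for 48 hours.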 Unmarked numbers belong to inactive results. The source made the active and inactive calls. How the source made its calls: active means growth percent below 10; inactive means the rest.
# Columns and labels:
# Assay in all cases: NCI-60 one-dose screen, 48 h (100 = growth as untreated, 0 = no growth, -100 = all killed)
# Details in all cases: 10 µM unless noted
# DU-145 prostate = system: DU-145 prostate
# K-562 leukemia = system: K-562 leukemia
# MALME-3M melanoma = system: MALME-3M melanoma
# MDA-MB-231 breast = system: MDA-MB-231 breast
# RXF 393 renal = system: RXF 393 renal
# SF-268 CNS = system: SF-268 CNS
# SF-295 CNS = system: SF-295 CNS
# SF-539 CNS = system: SF-539 CNS
# UACC-257 melanoma = system: UACC-257 melanoma
# M14 melanoma = system: M14 melanoma
# HCT-15 colon = system: HCT-15 colon
# HT29 colon = system: HT29 colon
# SNB-75 CNS = system: SNB-75 CNS
# SNB-19 CNS = system: SNB-19 CNS
# U251 CNS = system: U251 CNS
# PC-3 prostate = system: PC-3 prostate
# SK-MEL-5 melanoma = system: SK-MEL-5 melanoma
# UACC-62 melanoma = system: UACC-62 melanoma
# LOX IMVI melanoma = system: LOX IMVI melanoma
# SK-MEL-28 melanoma = system: SK-MEL-28 melanoma
Compound,growth (DU-145 prostate) [%],growth (K-562 leukemia),growth (MALME-3M melanoma),growth (MDA-MB-231 breast),growth (RXF 393 renal),growth (SF-268 CNS) [%],growth (SF-295 CNS),growth (SF-539 CNS),growth (UACC-257 melanoma),growth (M14 melanoma),growth (HCT-15 colon),growth (HT29 colon),growth (SNB-75 CNS),growth (SNB-19 CNS) [%],growth (U251 CNS),growth (PC-3 prostate),growth (SK-MEL-5 melanoma),growth (UACC-62 melanoma),growth (LOX IMVI melanoma),growth (SK-MEL-28 melanoma)
COc1ccc(CNC(=O)C(O)C(Cc2ccccc2)NC(=O)c2[nH]c3ccccc3c(=O)c2C)cc1OC (stereo not given),113,102%,111%,103%,111%,102,99.7%,107%,105%,106%,101%,100%,107%,100,101%,102%,103%,103%,104%,109%
COc1ccc2[nH]c(O)c(/C=c3/cc4c(c(-c5cc(OC)c(OC)c(OC)c5)n3)=Nc3ccccc3-4)c2c1,73.9,31.7%,94.8%,31.7%,43.1%,72.9,76.9%,84.1%,88.5%,49.2%,46.8%,35%,78.8%,84.4,61.4%,44.7%,52.2%,80.7%,64.8%,83.1%
C[C@H]1[C@H]2[C@H]3CC[C@@H]4[C@@]5(C)C/C(=C/c6ccco6)C(=O)C(C)(C)[C@@H]5CC[C@@]4(C)[C@]3(C)CC[C@]23CO[C@]1(C)[C@@H](C(=O)/C=C\c1ccco1)C3,111,93.4%,23.5%,94.9%,98.4%,97.3,107%,93.8%,31.5%,60.5%,112%,105%,88.2%,91.8,83.4%,79.7%,55.7%,26%,93.6%,43.9%
COc1ccc(C(=O)COc2ccc(/C=C3\Oc4ccccc4C3=O)cc2)cc1,120,101%,112%,83.6%,95.4%,108,172%,94.7%,97.8%,84.7%,96.8%,102%,89.7%,90.9,97.4%,97.3%,85.8%,72.5%,92.6%,123%
COc1ccc(C2c3ccc4ccccc4c3Oc3nc(C)[nH]c(=O)c32)cc1 (stereo not given),114,90.6%,97%,93.6%,108%,94.3,105%,96.8%,111%,95.7%,99.6%,142%,76.8%,94.7,103%,96%,101%,94.5%,88.8%,98.7%
Cc1cc(NCc2cc(Nc3ccnc4cc(Cl)ccc34)ccc2F)nc(N2CCN(C)CC2)n1,23.4,-37.2% (active),-68.3% (active),-43.9% (active),-27.1% (active),12.6,-60.9% (active),-75.3% (active),-59.7% (active),-73.1% (active),-42.9% (active),-24.5% (active),-50.9% (active),29.7,-28.2% (active),21.5%,-98% (active),-63.8% (active),-86.6% (active),-70% (active)
COc1ccccc1NC(=O)N/C(N)=N/c1nc2ccccc2s1,19.3,12.9%,57.6%,48.1%,4.12% (active),49.5,39.2%,-31.5% (active),75.4%,8.17% (active),16.5%,8.24% (active),22.6%,37.5,18.3%,25%,23.7%,31.4%,34.3%,53.4%
C#CCOc1nc(C)cc(C)c1C#N,104,100%,99%,94.5%,106%,99.6,104%,97.9%,103%,98.1%,96%,107%,79.6%,96.2,98.1%,140%,98.9%,93.5%,97.4%,111%
CN(C)CCCn1c(=O)c2ccccc2c2ccccc21,44.1,88.1%,100%,67%,74.7%,68.2,83.3%,85.6%,93.8%,87.8%,64.7%,50%,85.9%,73.4,87.9%,70%,79.7%,82.2%,56.5%,103%
O=C(Nc1cccc(C(F)(F)F)c1)Nc1cccc(C(F)(F)F)c1,25,11.5%,-17.1% (active),-34.8% (active),22.7%,22.7,4.86% (active),19.5%,-32.9% (active),13%,10.7%,3.56% (active),11.1%,10.7,-15.3% (active),6.31% (active),-72.5% (active),10.6%,8.64% (active),26.8%
CCCCN(CCCC)CC(C)(C)C(O)c1ccc(OC)c2ccccc12 (stereo not given),69.2,31.2%,47.3%,70.8%,65%,85.3,-7.15% (active),76.9%,60.2%,37%,59.1%,9.09% (active),101%,76.3,50.3%,29.5%,50.7%,56.1%,66.6%,85%
Cc1cc(NCCCCNc2ccnc3cc(Cl)ccc23)nc(Nc2ccc(C(=O)N3CCCC3)cc2)n1,48.3,-24.6% (active),-70.4% (active),-22.2% (active),32.4%,15.7,3.67% (active),-68.6% (active),-70.6% (active),-73.9% (active),7.18% (active),-2.28% (active),-9.47% (active),30.5,-7.46% (active),35.6%,-100% (active),-33.6% (active),-90.9% (active),-72.8% (active)
CCc1ccccc1-n1c(-c2ccc(Cl)cc2)cc(-c2ccc(Cl)cc2)c(C#N)c1=O,77.1,66.1%,90.8%,101%,93.3%,83.6,89%,104%,98.6%,85.3%,84.3%,84.4%,98.6%,109,84.9%,76.4%,88.7%,84.8%,82.4%,99.4%
N=C1C(c2nc(-c3ccc(Br)cc3)cs2)=C(O)CN1Cc1cccnc1,11.9,49.8%,34.1%,78.7%,67.1%,38,37.2%,60.5%,81%,69.3%,87.5%,65.4%,15.5%,75.9,56.7%,-6.43% (active),79.6%,78.2%,85.3%,48.5%
COc1ccc(-c2csc(C3=C(O)CN(C(C)C)C3=N)n2)cc1OC,108,87.7%,96.4%,81.1%,83.6%,117,113%,88.9%,105%,136%,103%,102%,112%,104,98.3%,35.3%,82.5%,97.3%,94.1%,123%
